These results are taken from PubChem BioAssay (NCATS).

Molecules are shown by their SMILES. The source made the active and inactive calls. How the calls were made is not given here.
Potency means the concentration at half of the fitted maximal effect.

This assay relates to HIV-1 nucleocapsid protein NCp7 (binding to TG oligonucleotide). Kind of assay: HIV Nucleocapsid (AID 346).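 Further: potency is for inhibitors that block NC binding and lower polarization.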 The following applies: HIV-1 NC / fluorescein-TGTGTGTG probe, fluorescence polarization. Summed up: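 Fluorescence polarization binding of 100 nM HIV-1 NC to 10 nM fluorescein-labelled TG4xF oligonucleotide. Buffer was Hepes pH 7.5 with 250mM NaCl, 1uM ZnCl2, TCEP and 2-mercaptoethanol. Compounds were incubated 1 hr at room temperature before the read.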
For the molecule `CN(C)Cc1ccccc1-c1nccc(NC2CC2)n1`, the Potency is > 20 µM (inactive).

Consider `COCCn1c(=O)c(-c2ccc(OC)cc2)nc2cnc(N3CCOCC3)nc21`, for which the Potency was > 20 µM (inactive).

On to `Cc1noc(C)c1C(=O)N1CCC2(CC1)CN(C(=O)Nc1cccc(F)c1)C2`, for which the Potency was > 20 µM (inactive).

As to `COc1ccccc1CNc1cc(-c2ccccc2C(F)(F)F)ncn1`, the Potency was > 20 µM (inactive).

Regarding `COc1ccc(NC(=O)N2CC[C@@]3(CCCN(S(C)(=O)=O)C3)C2)cc1`, the Potency is > 20 µM (inactive).

With `Fc1ccc(Nc2ccnc(-c3ccc4c(c3)OCO4)n2)cc1`, the Potency is > 20 µM (inactive).

On to `COc1ccc(C(=O)N2CCC3(CCCN(c4ccccc4)C3)CC2)cc1`, for which the Potency was > 20 µM (inactive).

For `CC(=O)N1CCC2(CC1)CN(c1ccccc1)C2`, the Potency was > 20 µM (inactive).

For `Cc1cccc(CNc2ccnc(-c3cccc(NS(C)(=O)=O)c3)n2)c1`, the Potency was > 20 µM (inactive).

Regarding `COc1ccc(NC(=O)N2CC3(CCN(C(=O)c4ccco4)CC3)C2)cc1`, the Potency was > 20 µM (inactive).

`O=C(c1ccco1)N1CCC2(CC1)CCN(C(c1ccccc1)c1ccccc1)CC2`: the Potency was > 20 µM (inactive).

On to `Cn1c(=O)c(CCc2ccccc2)nc2cnc(N3CCNCC3)nc21`, for which the Potency is > 20 µM (inactive).

Take `CN(C)c1ncc2nc(-c3ccc(Cl)cc3)c(=O)n(C[C@H]3CCCO3)c2n1`: the Potency was > 20 µM (inactive).

Turning to `O=C(Oc1ccccc1)N1CCC2(CCCN(c3ncccn3)C2)CC1`, the Potency is > 20 µM (inactive).

With `O=C(c1ccco1)N1CCC2(CC1)CN(C(c1ccccc1)c1ccccc1)C2`, the Potency is > 20 µM (inactive).

As for `COc1ccc(-n2c(=O)c(-c3cc(F)cc(F)c3)nc3cnc(N4CCNCC4)nc32)cc1`, the Potency was > 20 µM (inactive).

Take `O=C(c1cccc(F)c1)N1CCC2(CCCN(c3cccc(-c4ccccc4)c3)C2)CC1`: the Potency is > 20 µM (inactive).

Turning to `COCCNc1nc(-c2ccccc2C)nc2ccccc12`, the Potency is > 20 µM (inactive).

In the case of `CN1CCN(c2ncc3nc(-c4cccc(C#N)c4)c(=O)n(Cc4ccc(F)cc4)c3n2)CC1`, the Potency is > 20 µM (inactive).

Regarding `Cc1cccc(CNc2cc(-c3cccnc3)ncn2)c1`, the Potency is > 20 µM (inactive).

As for `COCC(=O)N1CCC2(CC1)CN(c1ccncc1)C2`, the Potency is > 20 µM (inactive).

In the case of `COc1ccc(Oc2ncc3ncc(=O)n(C4CC4)c3n2)cc1`, the Potency was > 20 µM (inactive).

Take `CCNc1ncc2nc(-c3cn(C)c4ccccc34)c(=O)n(Cc3ccc(F)cc3)c2n1`: the Potency was > 20 µM (inactive).

Consider `CS(=O)(=O)Nc1cccc(-c2nc(NCCN3CCOCC3)c3ccccc3n2)c1`, for which the Potency is > 20 µM (inactive).

With `COc1ccc(-n2c(=O)cnc3cnc(OC)nc32)cc1`, the Potency is > 20 µM (inactive).

For `COc1cccc(-c2ccc3ncnc(NCc4ccc(OC)cc4OC)c3c2)c1`, the Potency is > 20 µM (inactive).

In the case of `CCNc1ncc2nc(-c3ccc(Cl)cc3)c(=O)n(CCC#N)c2n1`, the Potency is > 20 µM (inactive).

For `CN(C)Cc1ccccc1-c1ccc2ncnc(NC3CCNCC3)c2c1`, the Potency was > 20 µM (inactive).

With `FC(F)(F)c1ccccc1-c1nccc(NCc2ccccc2)n1`, the Potency was > 20 µM (inactive).

`COc1ccccc1CNc1ncnc2ccc(-c3ccoc3)cc12`: the Potency is > 20 µM (inactive).

`O=c1c(-c2cc(F)cc(F)c2)nc2cnc(N3CCOCC3)nc2n1C[C@H]1CCCO1`: the Potency was > 20 µM (inactive).

As to `CCNc1ncc2nc(CCc3ccccc3)c(=O)n(C)c2n1`, the Potency was > 20 µM (inactive).

With `O=C(Nc1ccccc1)N1CCC2(CCNCC2)CC1`, the Potency is > 20 µM (inactive).

Turning to `COc1ccccc1CN1CCC2(CC1)CCN(C(=O)c1ccncc1)CC2`, the Potency is > 20 µM (inactive).

For `FC(F)(F)c1ccccc1-c1ccc2ncnc(NC3CCNCC3)c2c1`, the Potency is > 20 µM (inactive).

As to `COC(=O)N1CCC2(CCN(C(=O)Nc3cccc(C#N)c3)CC2)CC1`, the Potency was > 20 µM (inactive).

Turning to `Cc1noc(C)c1C(=O)N1CCC2(CCCN(C(=O)Nc3ccccc3)C2)CC1`, the Potency is > 20 µM (inactive).

On to `c1cncc(-c2cncnc2NC2CCNCC2)c1`, for which the Potency is > 20 µM (inactive).

As to `COc1ncc2nc(C)c(=O)n(CCc3ccccc3)c2n1`, the Potency is > 20 µM (inactive).

For `CN(C)C(=O)c1ccc(-c2nc(Nc3ccncc3)c3ccccc3n2)cc1`, the Potency was > 20 µM (inactive).
